# Reference: article PMC5700166
# Key:
# [1] = target: GST-Hu-p50 (Homo sapiens, UniProt P19838 7-356); test: protein-binding microarray (PBM); PBM: ~300 nM protein, 6 mM HEPES pH 7.8, 80 mM KCl, 0.5 mM EDTA, 0.5 mM EGTA, 6% glycerol, 35 ng/ul poly-dIdC, 1% milk, 1 h, room temperature; Ap Aiptasia and Nv Nematostella (sea anemones) / Co Capsaspora / Aq Amphimedon (sponge) / Dm Drosophila / Hu human; RHD is the Rel homology domain; high values mean tight binding; conditions: dsDNA, one strand shown
# GST-Hu-p50, sequence (P19838 7-356): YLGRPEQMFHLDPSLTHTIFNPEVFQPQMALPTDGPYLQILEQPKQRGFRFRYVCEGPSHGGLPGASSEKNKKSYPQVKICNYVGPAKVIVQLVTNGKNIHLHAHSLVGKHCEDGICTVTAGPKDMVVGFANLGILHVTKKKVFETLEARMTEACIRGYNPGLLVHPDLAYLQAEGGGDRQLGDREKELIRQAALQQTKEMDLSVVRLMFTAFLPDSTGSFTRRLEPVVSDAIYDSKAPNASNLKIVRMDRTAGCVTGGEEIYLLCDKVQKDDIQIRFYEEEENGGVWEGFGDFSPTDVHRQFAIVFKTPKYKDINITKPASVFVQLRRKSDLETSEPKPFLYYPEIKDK
# [2] = target: T1, GST-Nv-NF-kB (Ser allele) (Nematostella vectensis, UniProt A7UNT2 2-411); test: as above; conditions: dsDNA, one strand shown
# T1 sequence: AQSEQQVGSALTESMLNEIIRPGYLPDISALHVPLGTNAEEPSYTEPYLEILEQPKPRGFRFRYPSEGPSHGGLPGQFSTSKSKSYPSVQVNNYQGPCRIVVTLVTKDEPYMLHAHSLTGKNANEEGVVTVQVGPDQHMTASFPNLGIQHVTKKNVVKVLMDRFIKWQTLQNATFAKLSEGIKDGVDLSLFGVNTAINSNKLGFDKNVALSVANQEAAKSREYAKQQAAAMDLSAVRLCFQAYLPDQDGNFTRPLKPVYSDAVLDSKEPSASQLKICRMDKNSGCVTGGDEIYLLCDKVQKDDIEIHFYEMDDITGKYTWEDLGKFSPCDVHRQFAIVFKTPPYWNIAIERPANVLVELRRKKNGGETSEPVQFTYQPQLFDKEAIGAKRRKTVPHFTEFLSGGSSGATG
Sequence,binding signal [1] [z-score],binding signal [2] [z-score]
CCGATTAACATCAGGAAAGTTCCTGATGTTAATCGGGTCTTGATTCGCTTGACGCTGCTG,1.06,–
CCGATTAACATCACGAAATTCCCTGATGTTAATCGGGTCTTGATTCGCTTGACGCTGCTG,5.1,–
CCGATTAACATCAGGAATCTACCTGATGTTAATCGGGTCTTGATTCGCTTGACGCTGCTG,2.27,1.79
CCGATTAACATCAGGGGATCCCATGATGTTAATCGGGTCTTGATTCGCTTGACGCTGCTG,4.5,6.24
CCGATTAACATCAGGTCGGGAAATGATGTTAATCGGGTCTTGATTCGCTTGACGCTGCTG,1.27,2.31
CCGATTAACATCAGGGAGCCCCCTGATGTTAATCGGGTCTTGATTCGCTTGACGCTGCTG,5.27,3.69
CCGATTAACATCAGGGGGTGTACTGATGTTAATCGGGTCTTGATTCGCTTGACGCTGCTG,4.44,3.99
CCGATTAACATCAGGGAGCTCCCTGATGTTAATCGGGTCTTGATTCGCTTGACGCTGCTG,2.59,1.82
CCGATTAACATCAGGGGGATGGATGATGTTAATCGGGTCTTGATTCGCTTGACGCTGCTG,3.69,4.26
CCGATTAACATCAAATCATCCCCTGATGTTAATCGGGTCTTGATTCGCTTGACGCTGCTG,4.63,6.16
CCGATTAACATCAGGGGATGGGATGATGTTAATCGGGTCTTGATTCGCTTGACGCTGCTG,2.85,4.39
CCGATTAACATCAAGCATCCCCCTGATGTTAATCGGGTCTTGATTCGCTTGACGCTGCTG,4.97,5.87
CCGATTAACATCAATGGGTTTTCTGATGTTAATCGGGTCTTGATTCGCTTGACGCTGCTG,1.9,2.25
CCGATTAACATCAATATTTACCCTGATGTTAATCGGGTCTTGATTCGCTTGACGCTGCTG,3.16,5.12
CCGATTAACATCACGGTATTTCCTGATGTTAATCGGGTCTTGATTCGCTTGACGCTGCTG,1.48,1.75
CCGATTAACATCAGGGAGCTACCTGATGTTAATCGGGTCTTGATTCGCTTGACGCTGCTG,1.35,1.68
CCGATTAACATCAGGGGGCGCACTGATGTTAATCGGGTCTTGATTCGCTTGACGCTGCTG,4.11,2.76
CCGATTAACATCAGTTCCCCCCATGATGTTAATCGGGTCTTGATTCGCTTGACGCTGCTG,4.95,5.19
CCGATTAACATCACCAATTTCCCTGATGTTAATCGGGTCTTGATTCGCTTGACGCTGCTG,3.76,6.05

Sequence,binding signal [1] [z-score],binding signal [2] [z-score]
CCGATTAACATCAAGAATTCCCGTGATGTTAATCGGGTCTTGATTCGCTTGACGCTGCTG,4.39,5.52
CCGATTAACATCATAGTCCCATGTGATGTTAATCGGGTCTTGATTCGCTTGACGCTGCTG,1.34,1.82
CCGATTAACATCACATGGGAAACTGATGTTAATCGGGTCTTGATTCGCTTGACGCTGCTG,1.26,2.7
CCGATTAACATCAGGGGTTTTGATGATGTTAATCGGGTCTTGATTCGCTTGACGCTGCTG,3.98,3.32
CCGATTAACATCAATTACCCCCCTGATGTTAATCGGGTCTTGATTCGCTTGACGCTGCTG,4.35,5.22
CCGATTAACATCAGGGGATTAGATGATGTTAATCGGGTCTTGATTCGCTTGACGCTGCTG,4.35,6.46
CCGATTAACATCAAGGGAAACCCTGATGTTAATCGGGTCTTGATTCGCTTGACGCTGCTG,2.93,4.43
CCGATTAACATCAGGAATTACCATGATGTTAATCGGGTCTTGATTCGCTTGACGCTGCTG,2.05,2.03
CCGATTAACATCACGTAAATCCCTGATGTTAATCGGGTCTTGATTCGCTTGACGCTGCTG,2.23,2.27
CCGATTAACATCAGACTTCCCCATGATGTTAATCGGGTCTTGATTCGCTTGACGCTGCTG,4.73,6.11
CCGATTAACATCAAGGGGAGTCCTGATGTTAATCGGGTCTTGATTCGCTTGACGCTGCTG,4.3,4.97
CCGATTAACATCACAAATGGGAATGATGTTAATCGGGTCTTGATTCGCTTGACGCTGCTG,1.06,1.63
CCGATTAACATCAAAAAACCCACTGATGTTAATCGGGTCTTGATTCGCTTGACGCTGCTG,3.37,2.84
CCGATTAACATCAAATGACCCCCTGATGTTAATCGGGTCTTGATTCGCTTGACGCTGCTG,2.89,2.69
CCGATTAACATCAGGGAAATAACTGATGTTAATCGGGTCTTGATTCGCTTGACGCTGCTG,3.76,4.37
CCGATTAACATCAAAGAAGCCCCTGATGTTAATCGGGTCTTGATTCGCTTGACGCTGCTG,5.02,4.95
CCGATTAACATCAGGGAAAGAAATGATGTTAATCGGGTCTTGATTCGCTTGACGCTGCTG,2.62,3.86
CCGATTAACATCAATCGGGAAATTGATGTTAATCGGGTCTTGATTCGCTTGACGCTGCTG,2.28,3.66
